For 7 sequences, PBM binding z-score results are on record in the supplement of paper PMC6555819.

What all share (assay): PBM binding z-score (relative to random genomic background probes); higher = stronger binding; sequences stand for … in GC…GCGATTGACAGCGTAGAATGAAGG
The subject of assay [1] is RARb homodimer (NR concentration 270 nM). The gist of the method: (§1)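 Ligand-free nuclear receptor dimers were applied to custom Agilent 4×180K protein-binding microarrays whose double-stranded probes carried direct-repeat seeds, single-nucleotide variants, half-site ablations and random human genomic background sequences in 34-nt variable regions. Incubation lasted 1 h. Binding z-scores were computed against the random background probes from regression-normalized fluorescence.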

Assay [2] deals with RARg:RXRa (NR concentration 270 nM, RXRa partner concentration 90 nM). Summed up: as §1
Assay [3] concerns RARg homodimer (NR concentration 270 nM). Summed up:
as §1

In assay [4] the test system is RXRa DBDmut IVT, anti-RXR (DBD mutation: RXRa K156A/R161A, NR concentration 90 nM). The gist of the method:
as §1

In assay [5] the test system is RXRa homodimer (NR concentration 180 nM). The gist of the method:
as §1

The subject of assay [6] is THRa:RXRa (NR concentration 90 nM, RXRa partner concentration 90 nM). Summed up:
as §1

For assay [7], the system named is THRa homodimer (NR concentration 90 nM). Summed up:
as §1

Assay [8] deals with VDR homodimer (NR concentration 270 nM). The gist of the method:
as §1

Consider CAAACTAGGTCGCGAAAGGTCAAAGTCGAATGAC, for which the PBM binding z-score turned out to be 5.22 in assay [1]; 6.69 in assay [2]; 6.26 in assay [3]; 1.98 in assay [4]; 7.33 in assay [5]; 4.79 in assay [6]. Further, the PBM binding z-score in assay [7] is 1.51; in assay [8] it was 3.37.
On to GCTGCTAGGTCAGGTTGGTCACCTAACGGGTACG, for which the PBM binding z-score in assay [1] stood at 2.81; in assay [2], 2.67; in assay [3] it was 3.43; in assay [4] it was 0.0556; in assay [5], 1.44; in assay [6], 2.17. Further, the PBM binding z-score stood at 1.04 in assay [7] and 0.477 in assay [8].
Consider CTACCAAGGTGGACAAGGTCGTTGATTACTATTC, for which the PBM binding z-score in assay [1] worked out at 1; in assay [2] it was 0.429; in assay [3] it was 0.319; in assay [4], 0.874; in assay [5] it was 0.711; in assay [6], 1.81. The PBM binding z-score worked out at 0.933 in assay [7] and 1.68 in assay [8].
On to CGTCCAAGGTCAATGCTAGGTCAGTGTAAGCATT, for which the PBM binding z-score in assay [1] was found to be 5.02; in assay [2], 7.55; in assay [3], 7; in assay [4], 3.74; in assay [5], 5.35; in assay [6] it was 4.48. The PBM binding z-score is 2.75 in assay [7] and 3.52 in assay [8].
With CGAACTAGGTCAGAACAGGACAGTGGAGGATGAT, the PBM binding z-score in assay [1] was 2.31; in assay [2], 2.47; in assay [3], 3.32; in assay [4], 0.671; in assay [5], 1.4; in assay [6], 3.33. Moreover, the results for the PBM binding z-score in assay [7] and in assay [8] were 0.46 and 0.198, respectively.
On to CCAGACAGGTGGAAGGTAACTCAGTCTGGTACGC, for which the PBM binding z-score in assay [1] is 0.0116; in assay [2], -0.129; in assay [3] it was -0.15; in assay [4] it was -0.527; in assay [5], 0.236; in assay [6], -0.18. Moreover, the PBM binding z-score in assay [7] is -0.144; in assay [8], -0.0329.
Take ATCTCTAGGTAAAGATAGATCAGTGAATGCAAAT: the PBM binding z-score in assay [1] is -0.493; in assay [2], 0.264; in assay [3], 0.561; in assay [4] it was -0.154; in assay [5], -0.137; in assay [6], 0.0339. The PBM binding z-score in assay [7] was -0.214; in assay [8] it was -0.0693.
